Inconclusive results are not listed. The source made the active and inactive calls. The call rests on the fitted dose curve; in most records, active means well fitted curve in the direction sought with a large enough effect; inconclusive means small, poorly fitted or top-dose-only effect, or another doubt; inactive means no such curve, though single readings can be large; an effect the other way counts as inactive or inconclusive.
Tests used:
[1] = biological target: Cytochrome P450 3A4 (Homo sapiens) (UniProt P08684); assay: qHTS Assay for Inhibitors and Substrates of Cytochrome P450 3A4 (AID 884); further: series mostly up to about 57 µM; nearly all actives have a fitted effect of over 50% in size
Sequence of Cytochrome P450 3A4 (Homo sapiens) (P08684 whole entry, looked up): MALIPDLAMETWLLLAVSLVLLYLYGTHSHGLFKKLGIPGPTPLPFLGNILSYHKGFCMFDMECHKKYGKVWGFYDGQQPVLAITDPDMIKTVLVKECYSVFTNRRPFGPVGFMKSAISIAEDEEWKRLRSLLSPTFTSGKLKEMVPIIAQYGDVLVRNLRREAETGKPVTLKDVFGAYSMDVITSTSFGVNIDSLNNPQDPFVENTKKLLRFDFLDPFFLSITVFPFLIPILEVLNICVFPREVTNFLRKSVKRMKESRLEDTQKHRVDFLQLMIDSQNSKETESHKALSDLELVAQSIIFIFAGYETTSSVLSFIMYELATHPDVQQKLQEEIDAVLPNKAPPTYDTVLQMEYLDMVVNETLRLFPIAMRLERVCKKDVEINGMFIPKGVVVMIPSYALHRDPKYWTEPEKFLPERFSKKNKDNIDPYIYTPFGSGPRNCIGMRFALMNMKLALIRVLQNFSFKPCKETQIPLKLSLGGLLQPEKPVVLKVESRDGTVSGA
Outline: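 Luminescent readout of luciferin produced by CYP3A4 (20 nM) dealkylation of Luciferin-PPXE, 25 uM (its KM). NADPH-driven reaction ran 60 min at RT after 10 min compound preincubation; data scaled to 57 uM ketoconazole as 100% inhibition.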

[2] = MultiTox-Fluor Cytotoxicity Assay - LYMP1-001 - Dead Cells (AID 946)
Outline: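 Seed 2500 LYMP1-001 cells/well, incubate 5 hr at 37 C; add compound, 16 hr at 37 C; add MultiTox-Fluor reagent, 60 min RT; read dead-cell fluorescence Ex/Em=485/520. Normalize to DMSO and 15 uM tetraoctylammonium bromide.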

[3] = Cell Viability - LYMP1-002 - Assay at 16 hr (AID 948)
Outline: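 Seed 2500 LYMP1-002 cells per well in complete medium and hold 5 hr at 37 C. Add compound across a concentration series and incubate 16 hr at 37 C. Add CellTiter-Glo, wait 30 min at room temperature, read luminescence.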

[4] = MultiTox-Fluor Cytotoxicity Assay - LYMP1-002 - Live Cells (AID 955);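 further: cells exposed to compound for 16 hours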
Outline: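 After 16 h compound exposure at 37 C, live LYMP1-002 lymphoblastoid cells (2500/well) were quantified by cleavage of cell-permeant GF-AFC substrate, read at 405/510 nm after 60 min. Concentration-response fitted with Hill equation for AC50.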

[5] = MultiTox-Fluor Cytotoxicity Assay - LYMP1-002 - Dead Cells (AID 960); further: nearly all actives have a fitted effect of over 60% in size
Outline: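 Dead-cell fluorescence (Ex/Em 485/520) after 16 h compound exposure at 37 C of LYMP1-002 lymphoblastoid cells in complete medium; AC50 by Hill equation, with data scaled between DMSO and 15 uM tetraoctylammonium bromide.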

[6] = MultiTox-Fluor Cytotoxicity Assay - LYMP1-003 - Dead Cells (AID 961); further: nearly all actives have a fitted effect of over 70% in size
Outline: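 LYMP1-003 lymphoblastoid, 2500 cells/well, 5 hr settle then 16 hr cpd at 37 C; MultiTox-Fluor reagent 60 min RT; Ex/Em 485/520 dead-cell signal; norm. DMSO = 0%, 15 uM tetraoctylammonium bromide = 100%; Hill AC50.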

[7] = MultiTox-Fluor Cytotoxicity Assay - LYMP1-003 - Live Cells (AID 962);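 further: cells exposed to compound for 16 hours at 37 °C; cytotoxic hits lower the live-cell protease signal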
Outline: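 Live-cell protease activity (GF-AFC substrate, 405/510 nm, 60 min at room temperature) after 16 h, 37 C compound exposure of human lymphoblastoid LYMP1-003 cells; concentration-response fitted to the Hill equation for AC50.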

[8] = Cell Viability - LYMP1-003 - Assay at 24 hr (AID 963)
Outline: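 Concentration-response qHTS: ATP loss measured by CellTiter-Glo luminescence after 24 h compound exposure at 37 C. Cells were LYMP1-003 human lymphoblastoid, 2500 per well. AC50 derived via standard Hill equation modeling.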

[9] = Cell Viability - LYMP1-003 - Assay at 40 hr (AID 964); further: series mostly up to about 92 µM; nearly all actives have a fitted effect of over 60% in size
Outline: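 Viability is taken as cellular ATP, read by CellTiter-Glo luminescence after 40 h of compound exposure at 37 C. Cells: human lymphoblastoid line LYMP1-003 at 2500/well; AC50 values derived by Hill-equation fitting of concentration-response data.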

[10] = Cell Viability - LYMP2-003 (AID 965);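 further: cells exposed to compounds for 24 h before reading; nearly all actives have a fitted effect of over 50% in size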
Outline: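 Seed 2500 lymphoblastoid cells/well; incubate 5 hr, 37 C; add compounds; incubate 24 hr, 37 C; add CellTiter-Glo, 30 min RT; read luminescence. AC50 from Hill fit.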

[11] = Cell Viability - LYMP2-004 (AID 966); further: nearly all actives have a fitted effect of over 65% in size
Outline: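 AC50 values come from Hill modelling of concentration-dependent loss of intracellular ATP, measured by CellTiter-Glo luminescence. Human LYMP2-004 lymphoblastoid cells (2500/well) were exposed to compound for 24 h at 37 C.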

[12] = Cell Viability - LYMP2-009 (AID 968); further: series mostly up to about 92 µM; nearly all actives have a fitted effect of over 55% in size
[13] = Cell Viability - LYMP2-011 (AID 969); further: nearly all actives have a fitted effect of over 60% in size
Outline: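 Cytotoxicity qHTS with ATP content as read-out: lymphoblastoid cells (2500/well) exposed to compound for 24 h at 37 C, then luciferase luminescence measured. Concentration-response data fitted with the standard Hill equation to give AC50.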

[14] = Cell Viability - LYMP2-013 (AID 970); further: series mostly up to about 92 µM; nearly all actives have a fitted effect of over 55% in size
Outline: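 qHTS cytotoxicity: ATP-dependent luminescence (CellTiter-Glo, 30 min room temperature) read after 24 h compound exposure at 37 C of 2500 LYMP2-013 lymphoblastoid cells per well. Concentration-response fitted with Hill equation to give AC50.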

[15] = Cell Viability - LYMP2-015 (AID 971); further: nearly all actives have a fitted effect of over 55% in size
Outline: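 Cytotoxicity readout: decrease in intracellular ATP (CellTiter-Glo luminescence) in 2500 LYMP2-015 lymphoblastoid cells/well after 24 h compound exposure at 37 C. Concentration-response data fitted with the standard Hill equation to give AC50.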

[16] = Cell Viability - LYMP2-017 (AID 972); further: series mostly up to about 92 µM; nearly all actives have a fitted effect of over 55% in size
Outline: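 CellTiter-Glo luminescence (cellular ATP, 30 min RT) measured cytotoxicity after 24 hr compound treatment at 37 C. Cells were a human lymphoblastoid line, LYMP2-017, plated at 2500/well and incubated 5 hr first; concentration-response fitted with Hill equation for AC50.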

[17] = Cell Viability - LYMP2-019 (AID 973); further: nearly all actives have a fitted effect of over 55% in size
Outline: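 AC50 values come from Hill-equation fits of luminescent intracellular ATP (CellTiter-Glo, 30 min, room temperature) following 24 h compound exposure at 37 C. Cells: LYMP2-019 lymphoblastoid line, 2500 per well, in complete culture medium.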

[18] = Cell Viability - LYMP2-021 (AID 974); further: nearly all actives have a fitted effect of over 55% in size
Outline: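 AC50 values come from Hill-equation fits to CellTiter-Glo luminescence (ATP content), read after 24 hour compound exposure at 37 C of 2500 LYMP2-021 lymphoblastoid cells/well; tetraoctylammonium bromide as positive control.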

[19] = Cell Viability - LYMP2-025 (AID 976); further: series mostly up to about 92 µM
Outline: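 Cytotoxicity read as loss of intracellular ATP (luciferase luminescence) after 24 h compound treatment at 37 C. Uses LYMP2-025 lymphoblastoid cells in 1536-well format; Hill-equation modelling gives AC50; tetraoctylammonium bromide as positive control.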

[20] = Cell Viability - LYMP2-002 (AID 977); further: series mostly up to about 92 µM
Outline: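 Human lymphoblastoid cells, 2500/well, complete medium; 5 h 37 C settle; compound 24 h 37 C; CellTiter-Glo, 30 min RT; luminescence. Decrease in ATP = cytotoxicity; AC50 via Hill equation.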

[21] = Cell Viability - LYMP2-006 (AID 978); further: series mostly up to about 92 µM; nearly all actives have a fitted effect of over 60% in size
Outline: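 Cells are seeded at 2500 per well and rested 5 hr at 37 C. Compounds are added across a concentration series for 24 hr at 37 C, after which ATP is quantified by luciferase luminescence.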

[22] = Cell Viability - LYMP2-007 (AID 979)
Outline: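 AC50 values come from Hill-equation fits of luminescent intracellular ATP (CellTiter-Glo, 30 min, room temperature) following 24 h compound exposure at 37 C. Cells: LYMP2-007 lymphoblastoid line, 2500 per well, in complete culture medium.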

[23] = Cell Viability - LYMP2-008 (AID 980); further: nearly all actives have a fitted effect of over 60% in size
Outline: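 Cytotoxicity determined from ATP-dependent luciferase luminescence (CellTiter-Glo) following 24 h compound exposure of human lymphoblastoid LYMP2-008 cells at 37 C. Concentration-response data fitted to the Hill equation to give AC50.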

[24] = Cell Viability - LYMP2-010 (AID 981); further: nearly all actives have a fitted effect of over 55% in size
Outline: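 CellTiter-Glo ATP luminescence measured cytotoxicity after 24 h compound exposure at 37 C. LYMP2-010 cells were seeded at 2500/well, with tetraoctylammonium bromide as control; concentration-response curves gave AC50 values by the Hill equation.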

Measured: Potency

CCCCCCCCCCCCCC(=O)O
inactive: all assays above
